# Sm TGR block: blocks Schistosoma mansoni thioredoxin glutathione reductase | Q962Y6 | purified TGR, DTNB reduction, TNB absorbance 405 nm | Potency, µM (doses to about 114 µM), for inactives: top-dose activity change, negative = inhibition, hits mostly inhibitors | hit rate 3% among 360,000 | AID 485364; further: on the % scale 0 is the no-effect control and ±100 the full control effect; nearly all actives have a fitted effect of over 60% in size
#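 First, TGR (20 nM dispensed) and NADPH were mixed with compound. Second, a 15 min room-temperature incubation followed. Third, further NADPH and then DTNB were added to start the reaction. Finally, TNB absorbance was monitored kinetically.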
# NS1 inh: influenza NS1 inhibition. Potency, µM (highest dose often 46.1 µM), for the others: at the top dose activity, positive = more growth. hit rate 0.4% among 270,000; calls by dose curve; further: actives are rising curves; nearly all actives have a fitted effect of over 50% in size
#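 Growth recovery, yeast-based: influenza A NS1 expressed in S. cerevisiae causes slow growth, and suppressors are detected by OD600. The parent strain without NS1 is used as positive control.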
# Pf growth 96h: P. falciparum growth inhibition at 96 hour, primary screen for plastid delayed-death inhibitors; P. falciparum luciferase reporter growth, 96 h; Potency, µM (highest dose often 28.7 µM), for inactives: at the top dose activity change, negative = inhibition, actives largely listed as inhibitors; hit rate 6.9% among 320,000; AID 504834; further: on the % scale 0 is the no-effect control and ±100 the full control effect
#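 96 h incubation, 37 C, 5% CO2, of luciferase-reporter P. falciparum-infected RBCs (2% hematocrit, 0.05% parasitemia final) with test compounds; endpoint luminescence.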
# Pf growth 48h: P. falciparum growth inhibition at 48 hours (one generation). P. falciparum luciferase growth in erythrocytes, 48 h. Potency, µM (top dose mostly 28.7 µM), for the others: at the highest dose activity change, negative = inhibition, usual class: inhibitors. hit rate 5.9% among 310,000. AID 504832; further: on the % scale 0 is the no-effect control and ±100 the full control effect
#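 Luciferase-expressing parasites in RBCs, 2% Hct / 0.1% parasitemia final; RPMI 1640 + 0.5% Albumax; 37 C, 5% CO2, one generation; luminescence read-out, lower signal = inhibition.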
# AMA1-RON2 inh: AMA1-RON2 (P. falciparum) interaction inhibition; AlphaScreen AMA1-biotinylated RON2 peptide binding; Potency, µM (series often up to 58.2 µM), for inactives: at the top dose activity change, negative = inhibition, most hits filed as inhibitors; hit rate 0.2% among 360,000;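 further: 0% = vehicle wells and -100% = peptide control; nearly all actives have a fitted effect of over 45% in size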
#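 AMA1 (3D7) with his tag at 25 nM final met compounds first, then biotinylated RON2 peptide at 25 nM; detection used donor plus acceptor beads, 10 µg/mL apiece, read by AlphaScreen after 30 min at room temperature.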
# An asterisk follows results filed as active; i = inactive; u = inconclusive; x = not tested or not shown; [ ] = dose if it differs, or a comment. A selection: hits, their analogues and other compounds. The true share with any hit is near 11%. Unless noted, the call rests on the fitted dose curve; in most records, active means well fitted curve in the direction sought with a large enough effect; inconclusive means small, poorly fitted or top-dose-only effect, or another doubt; inactive means no such curve, though single readings can be large; an effect the other way counts as inactive or inconclusive. Potency means the concentration at half of the fitted maximal effect.
SMILES,Sm TGR block,NS1 inh,Pf growth 96h,Pf growth 48h,AMA1-RON2 inh
O=C(Nc1cc(-c2ccccc2)cs1)c1ccco1,0%,x,2.3µM*,u,-17%
COc1ccc(CN2CCOCCOCCOCCOCCOCC2)cc1,32%,1%,15%,12%,1%
CN(C)c1ccc(/C=N/NC(=O)C(=O)/C=C2\NC3(CCCC3)Cc3ccccc32)cc1,-1%,u,2.6µM*,u,7%
O=C(C1CCN(c2nnc(-n3cccc3)s2)CC1)N1CCN(Cc2ccc3c(c2)OCO3)CC1,1%,-30%,1.5µM*,u,-6%
O=C(Nc1ccc(F)cc1)c1ccc2c(=O)n3c(nc2c1)CCCCC3,4%,-2%,4.7µM*,87%,-4%
COc1cc(C(=O)N2CCN(Cc3ccc4c(c3)OCO4)CC2)cc(OC)c1OC,3%,24%,u,u,-17%
COc1cc(OC)cc(-c2c(-c3ccc(F)cc3)c3cc(-c4ccc5[nH]ccc5c4)ccc3n2C)c1,-3%,x,1.7µM*,5.2µM*,-13%
CC1(C)CC(=O)C2=C(C1)OC(N)=C(C#N)C21CCN(C(=O)OCc2ccccc2)CC1,-25%,13%,13%,-2%,3%
Cc1cccc(C(=O)NNC(=O)C2CCN(C(=O)OC(C)(C)C)CC2)c1,0%,3%,u,24%,32%
O=C1NC(=O)N(Cc2ccccc2)CC1Br (centres undefined),x,x,x,x,13%
Cc1csc(/C(=N/OC(=O)c2ccco2)C(N)=O)n1,4µM*,13%,u,15%,26%
COc1ccc(-c2noc(-c3ccccc3C(=O)Nc3cccnc3)n2)cc1OC,-6%,-33%,x,10µM*,13%
COc1cccc(C(=O)Nc2nc(-c3ccccc3)c(-c3ccccc3)o2)c1,1%,-13%,-29%,-24%,39%
O=C(Nc1cccc(S(=O)(=O)N2CCCCC2)c1)C1COc2ccccc2O1 (centres undefined),x,x,x,x,9%
CC1CC(C)CN(CCCNC(=O)CNC(=O)Cn2ccc3ccccc3c2=O)C1 (centres undefined),x,3%,x,x,x
CCCc1nc2oc3c(NCC4CCCO4)ncnc3c2c2c1COC(C)(C)C2 (centres undefined),10%,-3%,12%[5.75 µM],-26%,-8%
COc1ccc(-n2nc(C(=O)NCC(=O)Nc3ccccn3)c3ccccc3c2=O)cc1Cl,-20%,-1%,9.3µM*,6%,10%
Cc1cc(C)nc(N/N=C2/CCSc3ccc(F)cc32)n1,-2%,-64%,10µM*,u,39%
CCOC1OC2C(CO)OC(n3cnc4c(N)ncnc43)C2O1 (centres undefined),-15%,4%,4.7µM*,0%,-7%
COc1ccc(Cl)cc1NC(=O)CCN1C(=O)c2ccccc2Sc2ncccc21,-5%,x,x,x,x
CCC1CN(C(=O)N2CCC(C(=O)O)CC2)c2cc(C)ccc2O1 (centres undefined),-3%,x,x,x,x
CC(C)=CCN1CCNC(=O)C1CC(=O)NCc1nc(C)c(C)s1 (centres undefined),-17%,1%,2.3µM*,0%,1%
Cc1ccc(NC(=O)c2ccc3ccccc3n2)cc1S(=O)(=O)N1CCOCC1,-3%,x,u,u,3%
COc1ccccc1COCC(O)CN(Cc1ccco1)Cc1ccccc1O (centres undefined),-3%,6%,5.2µM*,8.3µM*,2%
Cc1ccc(S(=O)(=O)Nc2ccccc2NS(=O)(=O)c2ccc(C)cc2)cc1,x,x,x,x,-1%
SMILES,Sm TGR block,NS1 inh,Pf growth 96h,Pf growth 48h,AMA1-RON2 inh
Cn1ccc(NC(=O)CCl)n1,14µM*,x,-22%,u,-16%
O=C(Nc1ccc(F)cc1)C(CCc1ccccc1)N1CCN(C(=O)c2ccco2)CC1 (centres undefined),x,x,x,x,-12%
CC1CCN(CC(=O)c2ccccc2Cl)CC1,-1%,8%,u,u,-19%
CC(/C=C/C=C(\C)C(=O)O[C@@H]1O[C@H](CO[C@@H]2O[C@H](CO)[C@@H](O)[C@H](O)[C@H]2O)[C@@H](O)[C@H](O)[C@H]1O)=C\C=C\C=C(C)\C=C\C=C(/C)C(=O)O[C@@H]1O[C@H](CO[C@@H]2O[C@H](CO)[C@@H](O)[C@H](O)[C@H]2O)[C@@H](O)[C@H](O)[C@H]1O,x,x,11%,-1%,x
CCCCN(CC)c1nc(N)c2c(N)nc(OCC)cc2c1C#N,-10%,0%,13µM*,x,42%
COc1ccc(-n2nccc2-c2nn(-c3cccc(OC)c3)c(=O)n(C)c2=O)cc1,-1%,-23%,-6%,x,-5%
Cc1nonc1OCC(C)(COc1nonc1C)NC(=O)c1ccc(Cl)cc1,24%,-1%,4.7µM*,8.3µM*,1%
O=C(CSc1nc(=O)n(CCCN2CCOCC2)c2c1CCC2)Nc1cccc(F)c1,-8%,x,u,u,-6%
Cn1c(=O)c([N+](=O)[O-])c(NCc2ccccc2)c2ccccc21,0%,5%,8.3µM*,0%,-1%
O=C(/C=C/c1ccco1)Nc1cccnc1Cl,5.6µM*,1%,101%,186%,-8%
CC1(CCl)N([O-])C2=C(CCCC2)[N+]1=O (centres undefined),40µM*,-2%,50%,2%,-6%
O=Cc1c(NCc2ccco2)nc2ccccn2c1=O,u,-3%,5%,41%,-5%
CN(C)[C@@H]1C(=O)C(C(N)=O)=C(O)[C@@]2(O)C(=O)C3=C(O)c4c(O)ccc(Cl)c4[C@@](C)(O)[C@H]3C[C@@H]12,u,-10%,-26%,u,-15%
Cc1ccc(CNC(=O)Cn2ccn(-c3cc(C)cc(C)c3)c(=O)c2=O)cc1,1%,x,x,x,x
CCc1ccc(-c2nn(-c3ccccc3)cc2C2SCC(=O)N2Cc2ccco2)cc1 (centres undefined),8%,22%,-100%,x,-17%
CCOC(=O)c1c(NC(=O)COc2ccccc2C#N)sc2c1CC(C)(C)NC2(C)C,-5%,-1%,5.2µM*,12µM*,12%
C=CCN1CC[C@]23CCCCC2[C@H]1Cc1ccc(O)cc13 (some centres undefined),x,-5%,15µM*,u,x
CC1(C(=O)NCc2cccs2)Cc2c(-c3cccc(C(F)(F)F)c3)ccnc2O1 (centres undefined),x,x,x,x,-5%
Fc1cccc(Cl)c1C1Nc2cccc3cccc(c23)N1,u,-48%,-2%,u,-26%
C#CCSc1nnc(-c2ccc(O)cc2)o1,2%,x,-23%,i,-6%
Cc1sc2ncnc(N3CCN(Cc4ccccc4)CC3)c2c1-c1ccc(F)cc1,3%,2%,13µM*,13µM*,-2%
O=C(CSc1ncnc2scc(-c3ccccc3)c12)N1CCN(Cc2ccc3c(c2)OCO3)CC1,3%,13%,u,-1%,-13%
COc1ccc(CNC(=O)C2CCCN(S(=O)(=O)c3ccc4c(c3)CCCN4C(C)=O)C2)cc1 (centres undefined),8%,-23%,u,8%,20%
CCOC(=O)[C@@H]1[C@H]2COc3ccc(Br)cc3[C@H]2N2C(=O)N(c3ccc(F)cc3)C(=O)[C@@]12C,7%,5%,u,5.9µM*,3%

# Assay outcomes as filed in PubChem.
